Screens deposited in PubChem BioAssay by National Center for Advancing Translational Sciences (NCATS).
TDP1 block: qHTS Assay for Inhibitors of Tyrosyl-DNA Phosphodiesterase (TDP1); Tyrosyl-DNA phosphodiesterase 1 (Homo sapiens), Q9NUW8; recombinant TDP1, AlphaScreen DNA substrate cleavage; Potency, µM (titrated, usually from 130 µM), inactives show top-dose activity change, negative = inhibition, most hits filed as inhibitors; actives 0.28% (n = 350,000); also: nearly all actives have a fitted effect of over 40% in size
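Here, a 5' biotin and 3' phosphotyrosine-FITC DNA oligonucleotide reports Tdp1 activity: intact substrate bridges AlphaScreen beads, while cleavage leaves a 3' phosphate and drops signal. All incubations at room temperature.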
TDP1 cell noCPT: qHTS for Inhibitors of human tyrosyl-DNA phosphodiesterase 1 (TDP1): qHTS in cells in absence of CPT | DT40 Tdp1-/- hTDP1 cells, no CPT, ATP luminescence, 48 h | Potency, µM (top dose mostly 46.2 µM), for the others: top-dose activity change, negative = growth inhibition, actives largely listed as inhibitors | actives 15% (n = 420,000) | AID 686978, 2013; also: nearly all actives have a fitted effect of over 55% in size
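No-CPT arm: Tdp1-/-;hTDP1 DT40 cells (400/well) plus compounds, incubated ≥48 hr at 37 °C. Readout CellTiter-Glo luminescence.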
DT40 TDP1 CPT: qHTS for Inhibitors of human tyrosyl-DNA phosphodiesterase 1 (TDP1): qHTS in cells in presence of CPT; chicken DT40 Tdp1-/-;hTDP1 cells + 20 nM CPT, ATP luminescence, 48 h; Potency, µM (doses to about 46.2 µM), for the others: at the highest dose activity change, negative = growth inhibition, hits mostly inhibitors; actives 12% (n = 420,000); AID 686979, 2013; also: nearly all actives have a fitted effect of over 55% in size
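Chicken DT40 Tdp1-/- cells complemented with human TDP1, 400 cells/well, exposed to compounds plus 20 nM camptothecin for at least 48 h at 37 C; viability read as ATP content by CellTiter-Glo luminescence.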
VDR inhibitor: Inhibitors of the vitamin D receptor (VDR): qHTS; AID 504847, 2011; actives 0.93% (n = 400,000); VDR-SRC2-3 peptide fluorescence polarization, 2 h; Vitamin D3 receptor (Homo sapiens), P11473; Potency, µM, for the others: max response, negative = inhibition, hits mostly inhibitors
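The screen uses fluorescence polarization to detect compounds that interfere with recruitment of the SRC2-3 coactivator peptide to VDR; plates are read after 2 h at room temperature.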
KAT2A inh: qHTS Assay for Inhibitors of GCN5L2; actives 0.21% (n = 390,000); GCN5L2 HAT assay, ThioGlo1 CoA-SH fluorescence; AID 504327, 2011; Potency, µM (doses to about 58.9 µM), without a hit: at the top dose activity change, negative = inhibition, most hits filed as inhibitors; Histone acetyltransferase KAT2A (Homo sapiens), Q92830
Target sequence (Q92830 whole entry, looked up): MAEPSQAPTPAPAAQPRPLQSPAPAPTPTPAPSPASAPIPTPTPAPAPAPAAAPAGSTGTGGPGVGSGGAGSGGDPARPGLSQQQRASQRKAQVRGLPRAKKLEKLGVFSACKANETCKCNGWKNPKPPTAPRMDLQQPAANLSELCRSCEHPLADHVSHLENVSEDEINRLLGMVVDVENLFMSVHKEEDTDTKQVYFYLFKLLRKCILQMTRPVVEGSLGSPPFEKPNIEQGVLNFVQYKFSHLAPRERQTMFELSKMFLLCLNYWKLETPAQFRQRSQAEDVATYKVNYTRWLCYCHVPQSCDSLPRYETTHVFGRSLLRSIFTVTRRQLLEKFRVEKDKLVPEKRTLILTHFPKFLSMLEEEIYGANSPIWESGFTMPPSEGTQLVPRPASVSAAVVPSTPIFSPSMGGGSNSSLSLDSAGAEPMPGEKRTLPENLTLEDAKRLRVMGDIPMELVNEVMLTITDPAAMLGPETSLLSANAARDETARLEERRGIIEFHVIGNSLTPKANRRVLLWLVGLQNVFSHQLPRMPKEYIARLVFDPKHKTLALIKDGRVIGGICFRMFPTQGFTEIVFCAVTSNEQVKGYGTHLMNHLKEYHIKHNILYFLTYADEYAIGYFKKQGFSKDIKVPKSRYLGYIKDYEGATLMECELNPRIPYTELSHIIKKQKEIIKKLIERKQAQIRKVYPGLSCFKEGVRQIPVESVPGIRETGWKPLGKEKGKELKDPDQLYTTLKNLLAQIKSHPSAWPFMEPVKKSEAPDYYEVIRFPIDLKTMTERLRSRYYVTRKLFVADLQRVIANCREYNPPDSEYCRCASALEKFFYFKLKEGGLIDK
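GCN5L2 (20nM final) in 50mM HEPES, 0.1mM EDTA pH 7.5, 0.01% Tween-20 was preincubated 15 min at room temperature with compound, then given ThioGlo1 (50uM), H3(1-25) peptide (75uM) and acetyl-CoA (70uM); CoA-thiol fluorescence (Ex340/Em540) was read at 0 and 20 min.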
PLK1 PBD inh: qHTS for Inhibitors of PLK1-PDB (polo-like kinase 1 - polo-box domain): Primary Screen; Serine/threonine-protein kinase PLK1 (Homo sapiens), P53350; Plk1 PBD binding of FITC phosphopeptide, fluorescence polarization; Potency, µM, for the others: max response, negative = inhibition, usual class: inhibitors; actives 2.8% (n = 360,000); AID 720504, 2013; also: series mostly up to about 57 µM; nearly all actives have a fitted effect of over 65% in size
* marks the source's active call; other numbers are inactive results; ? = inconclusive; nt = no result shown; [ ] = another dose, or the depositor's remark. The list is not random: actives were taken first. Their share in the collection is about 18%. Calls follow the shape of the dose curve; as a rule, active = well fitted curve in the direction sought with a large enough effect; inconclusive = small, poorly fitted or top-dose-only effect, or another doubt; inactive = no such curve, though single readings can be large; an effect the other way counts as inactive or inconclusive. % is scaled to controls: 0 for no effect and ±100 for the full control effect; potency is read from the fitted curve at half-maximal effect.

SMILES	TDP1 block	TDP1 cell noCPT	DT40 TDP1 CPT	VDR inhibitor	KAT2A inh	PLK1 PBD inh
Cc1cscn1	0%	?	-21%	13%	0%	-5%
COC(=O)[C@@H]1C[C@@]1(C)[C@@H](NP(=O)(c1ccccc1)c1ccccc1)c1ccccc1	4%	21µM*	?	-8%	-1%	-1%
O=C1NC(=O)N(c2ccc3c(c2)OCO3)C(=O)/C1=C/c1ccc(N2CCCC2)o1	0%	-26%	1%	8%	-1%	71%
CCOC(=O)c1c(-c2ccc(OC)cc2)oc2ccc(OC(=O)N(C)C)cc12	-4%	18µM*	?	17%	-23%	-2%
Cc1ccc(C)c(CN2C(=O)c3ccccc3S(=O)(=O)c3ccc(C(=O)N4CCCCCC4)cc32)c1	-3%	?	?	?	-7%	nt
Cc1nn(Cc2ccccc2)c(C)c1C(=O)OCC(=O)NCc1ccco1	4%	-1%	1%	1%	-1%	0%
Nc1cc(Cl)ccc1O	-5%	nt	nt	nt	nt	nt
CC(C)NS(=O)(=O)c1ccc2c(c1)oc(=O)n2C	3%	?	-17%	-16%	2%	-17%
CCOC(=O)c1c(-n2c(C)cc(/C=C3\C(=O)NC(=O)N(C)C3=O)c2C)sc2c1CCCC2	5%	?	?	?	-2%	2.7µM*
CCOP(=O)(OCC)c1nc(-c2cccc3ccccc23)oc1N1CCOCC1	1%	10µM*	?	-13%	?	-7%
COc1ccc(-n2ncc(C(=O)N3CCN(c4cc(C)ccc4C)CC3)c2C2CCN(C(=O)OC(C)(C)C)CC2)cc1	4%	15µM*	21µM*	-6%	28%	nt
C/C=C1/CN2CC[C@]34C(=C(C=O)[C@@H]1C[C@H]23)Nc1c(O)cccc14	11%	-14%[9.04 µM]	-8%[9.04 µM]	1%	nt	nt
C[C@H]1CCC/C=C/C2C[C@H](O)CC2[C@H](O)/C=C/C(=O)O1 (stereo not given in full)	3%	0.18µM*	0.23µM*	10%	2%	-15%
CCN(CC)c1ccc(/C=N/c2sc3c(c2C#N)C2CCN3CC2)c(O)c1	2%	23µM*	18µM*	-5%	-9%	5%
CC1CC[C@]2(NC1)OC1CC3C4CC=C5CC(O)CC[C@@]5(C)C4CC[C@]3(C)C1C2C (stereo not given in full)	5%	5%	12%	9%	4%	nt
CCC(C)/C=C(C)/C=C/C1=CC2=C(Cl)C(=O)C(C)(OC(C)=O)C(=O)C2=CO1 (stereo not given)	12%	?	15µM*	-16%	-1%	-30%
O=C(c1cc(-c2ccc(Cl)cc2)n[nH]1)N1CCN(S(=O)(=O)c2ccc(Br)s2)CC1	-2%	15µM*	?	6%	-3%	nt
c1ccc(N2CCN(c3ncnc4c3nc3n4CCCC3)CC2)cc1	1%	?	?	16%	-9%	nt
CCCCOP(=O)(c1ccc(N(C)C)cc1)C(O)c1ccc(C(C)C)cc1 (stereo not given)	nt	-18%	?	7%	-7%	5%
CC(=O)CC1CCCCN1 (stereo not given)	4%	1%	-2%	6%	-6%	nt
COc1ccc(CC2C(=O)NC(C)C(=O)N(C)C3C(=O)N(C)C(Cc4ccc(O)c(c4)Oc4ccc(cc4)C3O)C(=O)NC(C)C(=O)NC(C)C(=O)N2C)cc1 (stereo not given)	nt	0.021µM*	0.016µM*	-12%	nt	1%
COc1cc2c(cc1OC)C13CCN4CC5=CCOC6CC(=O)N2C1C6C5C3C4 (stereo not given) (tested in a mixture with another compound)	nt	?	13µM*	5%	nt	-2%
CC(C)C(O)(C(=O)OC[C@@H]1CC[N+]2([O-])CCCC12)C(C)O (stereo not given in full)	0%	5%[9.04 µM]	-5%[9.04 µM]	-4%	nt	nt
CCOC(=O)c1c(C)[nH]c(C)c1C(=O)C(Cc1ccccc1)N(C)C (stereo not given)	nt	?	?	2%	-10%	-19%
COc1ccc(CCNC(=O)c2ccc3c(c2)CCN3S(=O)(=O)c2ccc(C)cc2)cc1OC	5%	13µM*	21µM*	5%	-7%	nt
SMILES	TDP1 block	TDP1 cell noCPT	DT40 TDP1 CPT	VDR inhibitor	KAT2A inh	PLK1 PBD inh
CNC(C)C1CC[C@H](N)[C@@H](OC2C(N)C[C@H](N)[C@@H](OC3OC[C@](C)(O)C(NC)[C@H]3O)C2O)O1 (stereo not given in full)	7%	-7%	-4%	0%	22%	nt
O=C1NCN(c2ccccc2)C12CCN(C(c1cc3ccccc3o1)c1nnnn1C1CCCC1)CC2 (stereo not given)	nt	?	?	nt	nt	-4%
Cc1ccc(-n2c(/C=C/c3ccccc3)nc3ccccc3c2=O)cc1C	10%	23µM*	16µM*	13%	14%	nt
CCOC(=O)c1ccc(NC(=O)c2cccn(Cc3ccccc3F)c2=O)cc1	1%	21µM*	?	4%	-3%	nt
Cc1cc(S(=O)(=O)NC(C)C)ccc1OCC(=O)N1CCN(Cc2ccc3c(c2)OCO3)CC1	7%	?	16µM*	28%	-5%	-16%
CCCCn1c(O)c(C(CC)=NCc2ccc3c(c2)OCO3)c(=O)[nH]c1=O	7%	?	?	-9%	-13%	-5%
COC(=O)C(O)(c1ccc(N(C)C(=O)c2cccs2)cc1)C(F)(F)F (stereo not given)	3%	?	3.3µM*	50µM*	-2%	24µM*
